# An excerpt weighted towards active compounds, which were near 2.3% of everything screened.
# M1 ag: agonists of human M1 muscarinic receptor. 360,000 compounds, 0.33% hits. P11229. AID 588814. CHO-K1 hM1, Fluo-8 calcium fluorescence, agonist mode; 0% DMSO, 100% acetylcholine EC100. activation, % at 3 µM;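 active = activation above the run's mean compound activation plus 3 SD, cut at about 16% in these data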;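 also: peak over basal fluorescence ratio within a 140 s kinetic read after compound addition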
# Target sequence (P11229 whole entry, looked up): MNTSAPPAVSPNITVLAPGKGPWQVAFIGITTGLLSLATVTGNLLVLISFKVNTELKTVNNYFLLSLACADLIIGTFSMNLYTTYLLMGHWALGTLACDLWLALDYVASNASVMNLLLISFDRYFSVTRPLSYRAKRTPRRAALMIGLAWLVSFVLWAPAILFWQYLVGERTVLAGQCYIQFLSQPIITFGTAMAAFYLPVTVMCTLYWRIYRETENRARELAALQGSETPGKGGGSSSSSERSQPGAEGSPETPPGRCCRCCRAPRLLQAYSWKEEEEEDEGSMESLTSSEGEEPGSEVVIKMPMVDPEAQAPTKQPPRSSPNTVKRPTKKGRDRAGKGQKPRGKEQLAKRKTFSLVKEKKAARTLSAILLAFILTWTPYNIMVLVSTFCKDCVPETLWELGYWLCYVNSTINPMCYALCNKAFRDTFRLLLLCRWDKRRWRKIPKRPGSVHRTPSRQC
# CHO-K1 Ca PAM: nonselective activator or artifact in parental CHO-K1 calcium assay; ATP EC20, Fluo-8 calcium fluorescence; 0% at ATP EC20, 100% at ATP max; activation, % at 3 µM; 360,000 compounds, 0.02% hits; AID 602247;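 active = activation above the run cutoff, the mean activation of all test compounds plus 3 SD, cut at about 40% in these data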;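 also: peak over basal fluorescence ratio in a 140 s read after ATP addition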
# M1 antag: antagonists of human M1 muscarinic receptor. inhibition, % at 3 µM. P11229. 360,000 compounds, 1.3% hits. CHO-K1 hM1, Fluo-8 calcium fluorescence, ACh EC80 antagonist;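 active = percent inhibition above its own plate's cutoff, namely the mean of that plate's compound wells plus 3 SD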;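 also: peak over basal fluorescence ratio during 140 s after agonist addition; 0% = ACh EC80 plus DMSO and 100% = DMSO alone without agonist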
# CHO-K1 Ca antag: counter-screen for M1 antagonists: effect in parental CHO-K1 cells; inhibition, % at 3 µM; 360,000 compounds, 0.6% hits; AID 602250; ATP-induced calcium, Fluo-8 fluorescence;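 active = inhibition above a per-plate cutoff, the plate's mean sample inhibition plus 3 SD, cut at about 24% in these data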;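 also: 0% = DMSO plus EC80 ATP and 100% = DMSO alone without ATP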
# CHO-K1 Ca ag: nonselective activator or artifact in parental CHO-K1 cells | Fluo-8 calcium fluorescence; scaled to maximal ATP response, vehicle zero | activation, % at 3 µM | 360,000 compounds, 0.48% hits | AID 602248; in the data active = activation above about 15%;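 also: untransfected CHO-K1 host cells lacking M1 receptor as counterscreen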
# CHRM1 PAM: positive allosteric modulators of human M1 muscarinic receptor | P11229 | CHO-K1 hM1, Fluo-8 calcium fluorescence, ACh EC20; 0% = ACh EC20, 100% = maximal ACh | activation, % at 3 µM | 360,000 compounds, 0.088% hits | AID 588819; in the data active = activation above about 19%, passing the limit was not always enough
# * hit, by the source's call.
SMILES,M1 ag,CHO-K1 Ca PAM,M1 antag,CHO-K1 Ca antag,CHO-K1 Ca ag,CHRM1 PAM
Cc1cc(C)c(C(=O)Nc2ccc(Br)c(C(F)(F)F)c2)c(C)c1,-12,10,65*,8,6,-27
CC(=O)O[C@H]1[C@@H](O)[C@H](O)[C@H](Oc2c(O)c(C)c3c4c2[C@@H](C)CC[C@@H]4[C@@H](C)C[C@@H]3C=C(C)C)O[C@H]1C,-1,14,-14,-5,0,9
O=C(NC1(Cc2ccccc2)CCN(CCCc2ccccc2)C1=O)c1ccccc1 (stereo not drawn),-2,-9,17,-2,3,-14
O=C(NCCc1ccc(C(F)(F)F)cc1)C1CCC(=O)N(CCCc2ccccc2)C1 (stereo not drawn),-1,21,-13,-20,4,9
CCOC(=O)c1sc(=S)n(C)c1NC(=O)c1ccccc1Cl,-5,22,-2,-9,3,4
Cc1cccc(C(=O)NC(=S)NNC(=O)c2ccc(Cl)cc2)c1,93*,-16,37*,48*,110*,-29
CC(=O)Nc1ccc(C(=O)NC2CCSc3ccccc32)cc1 (stereo not drawn),-6,20,-13,-11,2,8
Cc1ccc(C)c(N2CCN(C(=O)CCCOc3cc(=O)n(C)c4ccccc34)CC2)c1,2,13,37*,15,6,-13
CCOC(=O)c1sc(-c2ccccn2)nc1C,-6,17,-8,-2,16*,7
CN(C)CC#CCC(O)(c1ccccc1)C1CCCCC1 (stereo not drawn),-9,12,100*,-2,0,-26
CC1CCN(CC(=O)Nc2ccc3c(c2)OCO3)CC1,-8,5,-8,3,17*,7
CC(C)(C)S(=O)(=O)N1C[C@H]2CC/C=C\C/C=C\2[C@@H]1CCO,3,-7,-1,-3,0,-3
COc1ccc2[nH]cc(CCNC(=O)COc3cc(C)cc4oc(=O)cc(C)c34)c2c1,-1,-17,31*,11,4,-24
O=C(CCCSc1nc2ccccc2[nH]1)N1CCN(c2ccc([N+](=O)[O-])cc2)CC1,0,12,43*,-13,0,-18
CCOc1ccccc1-c1ccc2nccn2c1,-9,-8,61*,-11,2,-30
O=C(NCC(c1ccco1)N1CCCC1)c1ccc(S(=O)(=O)Nc2ccccc2Cl)cc1 (stereo not drawn),-7,3,5,12,1,-9
NCCCC[C@H]1CN=C(N)N1CCC12CC3CC(CC(C3)C1)C2,-14,-9,59*,-10,0,-39
O=C1c2ccccc2C(=O)N1CN(C(=O)c1ccccc1)c1ccc(O)cc1,-4,6,5,12,22*,8
CC(=O)Nc1cc(-c2ccc(N)cc2)cn2c(-c3cccc(C(F)(F)F)c3)cnc12,2,4,-13,-3,3,7
Cc1cc(=S)cc(C)n1CCCO,-7,-4,6,29*,0,-2
COc1ccc(N)c2c1C(=O)c1ccccc1C2=O,-4,-14,-3,1,0,7
Cc1cc(NC(=O)c2ccc3c(c2)C(=O)N(C2CCCCC2)C3=O)no1,-2,13,-7,-10,0,5
CC[n+]1ccccc1/C=C1\Sc2ccc(C)cc2N1C,-10,7,-10,-15,0,12
COc1ccc(Cc2nnc(NC(=O)c3ccccc3F)s2)cc1OC,1,10,-16,-2,1,13
CC1(C)N=C(SCC(=O)Nc2ccc(Cl)cc2Cl)C(c2ccccc2)=N1,-3,3,-4,-6,0,0
N#CC1=C(N)Oc2cc(N)ccc2C1c1ccccc1Cl (stereo not drawn),0,-3,-21,5,2,16
CCCN(c1ccc(OCC)cc1)S(=O)(=O)c1ccc2c(c1)NC(=O)CO2,-10,16,-5,-28,1,-6
